Assay outcomes as filed in PubChem BioAssay.
AmpC inh no detg – qHTS Inhibitors of AmpC Beta-Lactamase (assay without detergent); P00811; AmpC nitrocefin hydrolysis, absorbance 480 nm, 0.0001% Triton; Potency, µM (doses to about 57.1 µM), actives largely listed as inhibitors; 0.52% of 330,000 active; also: nearly all actives have a fitted effect of over 20% in size
Target sequence (P00811 whole entry, looked up): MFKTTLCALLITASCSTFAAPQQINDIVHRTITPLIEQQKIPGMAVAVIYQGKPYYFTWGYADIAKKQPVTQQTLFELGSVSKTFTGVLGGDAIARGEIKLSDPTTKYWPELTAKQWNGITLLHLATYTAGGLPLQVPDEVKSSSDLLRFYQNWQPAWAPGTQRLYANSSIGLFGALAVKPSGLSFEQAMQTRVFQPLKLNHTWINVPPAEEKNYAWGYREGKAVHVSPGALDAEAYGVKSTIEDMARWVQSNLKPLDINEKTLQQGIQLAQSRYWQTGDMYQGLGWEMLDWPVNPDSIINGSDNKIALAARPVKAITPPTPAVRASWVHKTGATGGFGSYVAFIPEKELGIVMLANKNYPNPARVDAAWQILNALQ
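20 mM phosphate pH 7.0 + 0.01% (detergent screen) or 0.0001% Triton X-100; 5.3 nM AmpC reagent; cpd preinc 15 min RT; nitrocefin (800 uM stock) to start; A480 q20 s × 4 min; Activity was normalised to no-enzyme and no-compound control wells.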
AmpC detergent – qHTS Inhibitors of AmpC Beta-Lactamase (assay with detergent); 0.041% of 370,000 active; AmpC hydrolysis of nitrocefin, absorbance 480 nm, 0.01% Triton; Potency, µM (titrated, usually from 114 µM), usual class: inhibitors; AID 485294, 2010; also: nearly all actives have a fitted effect of over 25% in size
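AmpC (5.3 nM in the dispensed reagent) in 20 mM phosphate pH 7.0 with 0.01% (detergent screen) or 0.0001% Triton X-100 was preincubated with compounds for 15 min at room temperature. Nitrocefin was then added from an 800 uM solution, and hydrolysis was followed at 480 nm.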
Sm TGR inh – qHTS Assay for the Inhibitors of Schistosoma Mansoni Peroxiredoxins. AID 485364, 2010. Potency, µM (series often up to 114 µM), most hits filed as inhibitors. Schistosoma mansoni thioredoxin glutathione reductase (TGR), Q962Y6. 3% of 360,000 active. purified TGR, DTNB reduction, TNB absorbance 405 nm; also: nearly all actives have a fitted effect of over 60% in size
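Kinetic colorimetric format: TGR-catalysed, NADPH-driven DTNB reduction monitored via TNB absorbance. Enzyme dispensed at 20 nM; compound exposure 15 min at room temperature before reaction start.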
Large screens that a line does not name were inactive. The list is not random: actives were taken first. Their share in the collection is about 3.3%. Calls follow the shape of the dose curve; as a rule, active = well fitted curve in the direction sought with a large enough effect; inconclusive = small, poorly fitted or top-dose-only effect, or another doubt; inactive = no such curve, though single readings can be large; an effect the other way counts as inactive or inconclusive.

O=C(c1ccco1)N1CCN(C(=O)c2ccc(Cn3cc(Br)cn3)o2)CC1	AmpC detergent inconclusive, Sm TGR inh 39.8µM
COc1ccc(OCC(=O)OCC(=O)c2ccc(OC)c(F)c2)cc1	none
NC(=O)C1=C[C@@H](c2ccc(C(F)(F)F)cc2)C[C@@H](OCCCCO)O1	Sm TGR inh inconclusive
COc1ccc(C2=NN(C(C#N)c3ccc(OC)cc3)C(c3ccccc3)C2)cc1 (stereo unspecified)	none
O=C(CCc1cn(Cc2ccccc2F)c2ccccc12)NCc1ccc(Cl)cc1	none (no result: AmpC inh no detg)
CC(CCc1ccco1)NC(=O)Cn1ncc2c1-c1ccccc1OC2 (stereo unspecified)	AmpC detergent inconclusive, Sm TGR inh 50µM
COc1ccccc1C1(O)CCN(CC(=O)Nc2nc(-c3ccccc3)cs2)CC1	none
CC(=O)Nc1nonc1-c1nnc(SCc2ccccc2Cl)n1C	none (no result: AmpC inh no detg)
O=C(CCCCCNc1nc(=S)[nH]c2ccccc12)NCCc1ccc(Cl)cc1	AmpC inh no detg 20µM
O=C(/C=C/c1cccs1)N1CCCCC1	none (no result: Sm TGR inh)
CCN(CC)CCCN1C(=O)C(=O)/C(=C(/O)c2ccc3c(c2)OCCO3)C1c1ccc(C)o1 (stereo unspecified)	AmpC detergent inconclusive, Sm TGR inh 50.1µM
C=CCNC(=O)C1=NN(c2c(F)c(F)cc(F)c2F)C(=O)CC1	none
O=C(CSC1=N/C(=C/c2ccco2)C(=O)N1c1ccc(OC(F)F)cc1)NC1CCS(=O)(=O)C1 (stereo unspecified)	Sm TGR inh 40µM
Cc1cccc(N2C(=O)CC(N3CCN(c4ccccc4)CC3)C2=O)c1 (stereo unspecified)	none
O=C(CCCCCNc1nc(=S)[nH]c2ccccc12)NCCc1c[nH]c2ccccc12	AmpC detergent inconclusive
Nc1ccc(Oc2c(Cl)cccc2Cl)nc1	Sm TGR inh inconclusive
O=C(Nc1nnc(-c2ccccc2)s1)c1ccccc1F	none
O=C(c1ccc2nc(-c3ccco3)c(-c3ccco3)nc2c1)N1CCN(c2ncccn2)CC1	AmpC detergent inconclusive, Sm TGR inh 10µM
C=C(C)CN(CC)C(=O)CC1C(=O)NCCN1CC(C)(C)C (stereo unspecified)	Sm TGR inh 39.8µM
CCc1nc(N)c(C#N)c(-c2ccco2)c1C	AmpC detergent inconclusive
COc1ccc(NC(=O)c2ccc(-n3cccn3)c([N+](=O)[O-])c2)cc1	Sm TGR inh 40µM
CC1Cc2nc(SCC(=O)N3CCN(c4ccccc4)CC3)n(CCc3ccccc3)c(=O)c2S1 (stereo unspecified)	AmpC inh no detg 3.55µM
O=C(C1CCN(C2CC(=O)N(c3cccc(Cl)c3)C2=O)CC1)N1CCCCCC1 (stereo unspecified)	Sm TGR inh 14µM
COc1cc(C2NC(=O)NC(O)(C(F)(F)F)C2C(=O)c2ccc(Cl)cc2)ccc1O (stereo unspecified)	Sm TGR inh inconclusive
Cc1ccc(Nc2sc(C(=O)c3ccccc3)c(N)c2C(N)=O)cc1	Sm TGR inh 50.1µM (no result: AmpC inh no detg)
CCC(/C=C1\Sc2ccc(OC)cc2N1CCO)=C\c1sc2ccc(OC)cc2[n+]1CCO	Sm TGR inh 11µM
Cc1ccc(C2=CC(c3ccc(N(C)C)cc3)n3nnnc3N2)cc1 (stereo unspecified)	Sm TGR inh inconclusive
CC[C@@H](C)[C@@H](C(=O)N1CCN(C(=O)OC(C)(C)C)CC1)n1cc(CCCCNC(=O)OC(C)(C)C)nn1	none
NS(=O)(=O)c1ccc(N=Nc2c[nH]c(=O)c(O)c2)cc1	Sm TGR inh 8.91µM
CC(=O)Nc1nonc1-c1nnc(SCC(=O)Nc2ccc(C)cc2)n1-c1ccccc1	none (no result: AmpC inh no detg)
COc1ccc(C2NC(=O)NC(O)(C(F)(F)F)C2C(=O)c2ccc(F)cc2)cc1 (stereo unspecified)	Sm TGR inh 45µM
CCOC(=O)c1ccc(NC(=O)CC2Sc3ncnn3C2=O)cc1 (stereo unspecified)	Sm TGR inh 1.6µM
O=C(O)c1cc(-c2cccs2)nn1-c1cccc(Cl)c1	none
O=C(COc1ccc(Cl)cc1)N(Cc1ccccc1)c1nc(-c2ccccc2)cs1	none
CCN(c1ccccc1)S(=O)(=O)c1nnc(NC(=O)COc2ccccc2F)s1	none (no result: AmpC inh no detg)
NNC(=O)c1ccc(Cn2cc(Br)cn2)o1	AmpC detergent inconclusive
CC1CN(C(C)C(=O)NNC(=O)c2ccc(F)cc2)CC(C)O1 (stereo unspecified)	none (no result: AmpC detergent, Sm TGR inh)
Cc1ccc(C(Nc2ccccn2)c2ccc3cccnc3c2O)cc1 (stereo unspecified)	Sm TGR inh 1µM (no result: AmpC inh no detg)
COCCn1nnnc1C(c1cc2cccc(C)c2[nH]c1=O)N1CCN(c2ccccc2F)CC1 (stereo unspecified)	Sm TGR inh 14µM
O=C(O)/C=C/c1cccc(NS(=O)(=O)c2ccccc2)c1	none
Oc1ccc(CNc2cccc(F)c2F)c2cccnc12	Sm TGR inh 0.11µM
O=c1c2cc3c(cc2n(Cc2ccccc2)c(=O)n1Cc1nc(-c2ccccc2)no1)OCO3	none (no result: AmpC inh no detg)
Cc1c(O)nc(SCC(=O)Nc2ccc3c4c(cccc24)CC3)n(-c2ccc(F)cc2)c1=O	AmpC inh no detg 28µM
COc1ccc(C)cc1NC(=O)C1CCN(S(=O)(=O)c2c(C)noc2C)CC1	none
CC#CC[N+](C)(CC#CC)CC(=O)c1ccccc1	none
COC(=O)c1ccc(NC(=O)CN2CCCN(Cc3ccc(Cl)cc3)S2(=O)=O)cc1	none (no result: AmpC inh no detg)
O=C(O)/C=C/C(=O)N1N=C(c2ccco2)CC1c1ccco1 (stereo unspecified)	Sm TGR inh inconclusive
COc1ccc(-c2nc(CS(=O)(=O)CC(=O)NCc3ccccc3OC)c(C)o2)cc1	AmpC detergent inconclusive, Sm TGR inh inconclusive
Nc1nonc1C(=O)N/N=C/c1ccc(Br)o1	none
CCOC(=O)c1cc2c(=O)n3ccccc3nc2n(Cc2ccco2)c1=NC(=O)c1ccc(OCC)cc1	none (no result: AmpC inh no detg)
Cc1c(C(=O)NC2CCCc3ccccc32)cccc1[N+](=O)[O-] (stereo unspecified)	none
S=c1[nH]nc(CSCCOc2ccc(Cl)cc2Cl)o1	none
O=C1c2ccc([N+](=O)[O-])cc2C(=O)N1Cc1cccnc1	Sm TGR inh inconclusive
CN(CC(=O)Nc1ccccc1Cl)C(=O)COC(=O)/C=C/c1ccc(C(F)(F)F)cc1	none
CC(C)(C)NC(=O)N1CCN(c2nc3ccc(Cl)cc3s2)CC1	none
O=C(CCNc1ccc(Cc2ccncc2)cc1)c1cccc([N+](=O)[O-])c1	none
Cc1ccc(CNC(=O)C(C)C2Sc3ccccc3NC2=O)cc1 (stereo unspecified)	none
CCC(C)(C)C1CCC2(CC1)NC(=O)N(CC(=O)N1CCN(C(=O)c3ccco3)CC1)C2=O (stereo unspecified)	none
CN(C)CCCN1C(=O)CSC1c1ccccc1 (stereo unspecified)	AmpC inh no detg 1µM, AmpC detergent inconclusive
CC(C)Oc1ccc(S(=O)(=O)N2CCCCC2)cc1NC(=O)CN1CCCC1c1cccs1 (stereo unspecified)	none
Cc1cccc(C2C=C(c3ccc(C)c(C)c3)Nc3nnnn32)c1 (stereo unspecified)	Sm TGR inh 39.8µM (no result: AmpC inh no detg)
COc1ccc(NC(=O)/C(C#N)=C/c2ccc(Sc3nncn3C)c([N+](=O)[O-])c2)cc1	AmpC detergent inconclusive
CN(CC(=O)NCc1ccccc1F)S(=O)(=O)c1ccc(Cl)cc1	none
CCOc1ccc2nc(SC3CC(=O)N(c4ccccc4)C3=O)sc2c1 (stereo unspecified)	Sm TGR inh inconclusive
Cc1ccc(CCNC(=O)CCSCc2ccccc2F)cc1	none (no result: AmpC inh no detg)
COc1cccc(CN2CCNC(=O)C2CC(=O)N2CCOc3ccccc3C2)c1OC (stereo unspecified)	none
